From the supplement of paper PMC11417369
In all, about 25,000 sequences were measured (“ln(normalized median fluorescence intensity)”: median about 7.1, highest 2% from about 10 on). Many of the other results were omitted from the sample, so the highest values are more common in it than they were.

System: PfSIP2 AP2 domain 1 (GST-tagged)
Assay: gcPBM binding intensity (ln(normalized median fluorescence intensity)); higher = stronger DNA binding
How it was run: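 In this array assay, P. falciparum DNA-binding domains with a GST tag, expressed in E. coli, were applied for 1 h to primer-extended double-stranded 36-bp intergenic genomic probes and negative controls on an Agilent 4 × 180k array. Bound protein was visualised with Alexa488 anti-GST antibody at 488 nm. Binding intensity is the highest Masliner-normalised natural-log median intensity across replicate spots of either probe orientation.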

First: AATATATTGCACCATTGGACCTGAATAATTCTTCCA [CACACA_negctrl_site1071]
Second: AATATAATATATTGCACACAAAAAGTGAATTATTCT [CACACA_site1684]
The “gcPBM binding intensity (ln)” value of the first is higher: 10.6 for the first, 7.12 for the second.

Going from “CTTTCTATATAAAATCGTACATATATAATATTATAT [XGTACX_site5807]” to “GACATATAAATATACACACATACGTAAGTATATTAA [CACACA_site1790]”, the “gcPBM binding intensity (ln)” value falls from 7.3 to 6.91.

Going from GGAAAATACATTCCAGTGCATTAATTTATTCAACGT to “AGAGACACTTTTTATTGTACAAGAGGAGGTTACCTT [XGTACX_site8768]”, the “gcPBM binding intensity (ln)” value falls from 8.59 to 6.61.

Going from “AGAACATGCAAACATGCACACAGAAAAAAAAAATAT [CACACA_site8442]” to “AAAAAAAAAAAAGAAACACACATATATATATATATA [CACACA_site140]”, the “gcPBM binding intensity (ln)” value rises from 8.26 to 8.95.

Going from “AAACAGAAGACATATACACACATACAAAAAAGTGCA [CACACA_site4699]” to “AAAAAAAAAAAGAACACACACAGTGCACATTCGGTG [CACACA_site788]”, the “gcPBM binding intensity (ln)” value rises from 7.62 to 10.3.

Compared with “AAAAAAAAAAAAAGAACACACACAGTGCACATTCGG [CACACA_site8163]”, “AAAAAAAAAAAAGAAACACACACATTTGTATATAAT [CACACA_site8648]” is lower in “gcPBM binding intensity (ln)” value: 10.6 for the first, 6.93 for the second.

Compared with “TGAACACACGAGCACACACACACATCTATATTTATA [CACACA_site6607]”, “TTAATTACACAAAAAAGTACTTGATATTGTTTATTA [XGTACX_site3449]” is lower in “gcPBM binding intensity (ln)” value: 7.22 for the first, 6.85 for the second.

Compared with “AAATACTGATTTGGTTGTACATGTGCACTATATAAC [XGTACX_site3795]”, “ATACTAACATTTTTTTGTACATATAACTATAAAATA [XGTACX_site1033]” is lower in “gcPBM binding intensity (ln)” value: 11.4 for the first, 7.32 for the second.

Compared with “AAATATTTGTGTGGTTGTACTATAATGATAAAAATA [XGTACX_site7703]”, “GGAACTTTTGGAGGTGCATGCGGAGCAATCTTTTCA [TGCATGCA_site454]” is higher in “gcPBM binding intensity (ln)” value: 7.27 for the first, 10.6 for the second.

Going from “CCTTTTTCTAATGGATGTACTTATTATATACATTAT [XGTACX_site281]” to “TTGAAAAATCAGCACACACACAAATACATACATATT [CACACA_site7505]”, the “gcPBM binding intensity (ln)” value falls from 7.14 to 7.03.

Going from “TTTTTTTTTTTTTTTTTTGGTGAGAGAAGAAAATTC [CACACA_negctrl_site950]” to TTTTTTTTTTTGTGAGTGCACGTATGAAGAGAAAAA, the “gcPBM binding intensity (ln)” value rises from 7.02 to 10.8.

Going from “ATTTTGATGATGTATGCACACATTGAAAATGAGAAA [CACACA_site2916]” to “AATTATGCACAAATCACACATATAAAATAAAAAGTG [CACACA_site4474]”, the “gcPBM binding intensity (ln)” value falls from 9.12 to 7.87.

First: AGGAATATAAAGTGCACACATAATTTGGGGGCAAAA [CACACA_site258]
Second: TCAGGAATATAAAGTGCACACATAATTTGGGGGCAA [CACACA_site7974]
The “gcPBM binding intensity (ln)” value of the first is higher: 11.7 for the first, 11.2 for the second.

Compared with “AATTTTGGAACGTGCACACATATGTAATATATATAT [CACACA_site3067]”, “AATTTAATATAATGCACACATAAAAAAAAAAAAAAA [CACACA_site123]” is lower in “gcPBM binding intensity (ln)” value: 10.1 for the first, 7.42 for the second.

First: GAATAAAGGAGAGGCACACATATATATATATATATA [CACACA_site2452]
Second: ATATAGTATTAATTTGCATGTCATGTATTAGGTCGA [TGCATGCA_site540]
The “gcPBM binding intensity (ln)” value of the first is higher: 9.61 for the first, 6.73 for the second.

Going from “TAAAATTTTATAAAGGAACACACATTTTTTTTTTTT [CACACA_site8740]” to “TTTGATTTTAATGTGTGTACACATTTATTTATATAA [XGTACX_site4806]”, the “gcPBM binding intensity (ln)” value rises from 6.87 to 7.74.

Compared with “AAATAAGAAAATCATAGTACATAGGAATAGAAGAAC [XGTACX_site3135]”, “ATATGGAATGATCATAGTACATAATTTAAAATTTTA [XGTACX_site3568]” is lower in “gcPBM binding intensity (ln)” value: 7.59 for the first, 6.74 for the second.

Going from “ATAATGAAGACTTTTTTACACACTTCATATATTATA [CACACA_site8630]” to “AAAAAAAGAATGTGAACACACACATTGAATATAATT [CACACA_site8341]”, the “gcPBM binding intensity (ln)” value falls from 6.96 to 6.79.

Compared with “ATTAAAAAAAAAGAGCGTACAAATAATTACTTCTTT [XGTACX_site8262]”, “ATATCATCTTCTCTATCATTTTTTTTTTTTTTTTTT [CACACA_negctrl_site1220]” is higher in “gcPBM binding intensity (ln)” value: 6.83 for the first, 7.69 for the second.

Compared with “TATTTTAACATTAGGTGTACATACAAAAATAAAAAT [XGTACX_site8577]”, “AAATACTTAACATTGGTGCATATTTGTAAAATTATT [GTGCAC_site9515]” is higher in “gcPBM binding intensity (ln)” value: 7.37 for the first, 10.7 for the second.

Going from “TTATTATTATAAAATTGTACTTGGTATATTAACATA [XGTACX_site5829]” to “TTAATATAATTAAAATGTACTTATTTGTAAACATTA [XGTACX_site6313]”, the “gcPBM binding intensity (ln)” value falls from 6.98 to 6.78.

Compared with TTTAAAATACAGAAGGTGCATTTAACATATTTGTAT, “TATATATATTTAAGGTGTACATAAATAACAAAATAT [XGTACX_site2641]” is lower in “gcPBM binding intensity (ln)” value: 10.6 for the first, 7.47 for the second.

With “ATATTAAAATTTTAATGTACATGCGTATGTAGGAAT [XGTACX_site1673]” the “gcPBM binding intensity (ln)” value was 7.39.
